Experimental data published in article PMC4336329 (PLoS ONE, 2015).
Among all 310,000 compounds or so, about 2,200 (0.71%) showed an effect of 50% or more. The effect is printed as a negative number. Many of the other results were omitted from the sample, so strong results are more common in it than they were.

The compounds below were run against human ether-à-go-go-related gene (hERG) potassium channel (human, UniProt Q12809) (assay: primary screen, population patch clamp on CHO cells stably expressing hERG; higher = less effect of the substance).
Sequence of human ether-à-go-go-related gene (hERG) potassium channel (Q12809 whole entry, looked up): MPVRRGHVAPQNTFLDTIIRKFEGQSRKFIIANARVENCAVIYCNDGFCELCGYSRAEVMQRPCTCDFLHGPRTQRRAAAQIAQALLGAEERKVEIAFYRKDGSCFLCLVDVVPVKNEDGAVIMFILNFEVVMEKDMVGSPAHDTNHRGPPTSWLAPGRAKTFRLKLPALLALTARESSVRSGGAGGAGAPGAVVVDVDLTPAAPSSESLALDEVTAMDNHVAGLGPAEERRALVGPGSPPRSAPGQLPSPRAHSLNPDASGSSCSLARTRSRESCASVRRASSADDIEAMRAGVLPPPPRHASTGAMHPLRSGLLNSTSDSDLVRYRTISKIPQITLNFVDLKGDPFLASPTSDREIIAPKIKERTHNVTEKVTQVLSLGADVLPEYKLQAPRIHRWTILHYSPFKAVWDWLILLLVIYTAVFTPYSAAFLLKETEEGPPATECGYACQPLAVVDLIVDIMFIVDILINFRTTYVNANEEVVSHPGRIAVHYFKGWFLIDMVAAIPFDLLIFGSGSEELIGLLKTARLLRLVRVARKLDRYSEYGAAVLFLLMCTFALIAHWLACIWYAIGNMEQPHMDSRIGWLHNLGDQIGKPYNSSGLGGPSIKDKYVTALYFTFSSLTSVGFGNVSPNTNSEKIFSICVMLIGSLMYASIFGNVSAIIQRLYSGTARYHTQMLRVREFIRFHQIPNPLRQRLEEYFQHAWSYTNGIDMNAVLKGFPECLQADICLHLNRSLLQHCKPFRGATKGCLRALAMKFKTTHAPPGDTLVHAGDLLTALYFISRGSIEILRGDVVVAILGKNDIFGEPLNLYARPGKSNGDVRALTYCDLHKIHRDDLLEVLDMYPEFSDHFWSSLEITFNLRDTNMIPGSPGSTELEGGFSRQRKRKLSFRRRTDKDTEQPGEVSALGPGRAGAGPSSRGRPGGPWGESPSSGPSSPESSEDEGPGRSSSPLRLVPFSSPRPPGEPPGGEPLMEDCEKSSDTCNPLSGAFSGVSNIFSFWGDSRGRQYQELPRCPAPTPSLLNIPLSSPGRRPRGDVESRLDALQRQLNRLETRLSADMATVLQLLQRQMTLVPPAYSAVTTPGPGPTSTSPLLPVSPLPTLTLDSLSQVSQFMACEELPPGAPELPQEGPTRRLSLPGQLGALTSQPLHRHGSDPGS

| Structure (SMILES) | hERG current change (%, negative = inhibition) at 1uM [%] |
| --- | --- |
| O=S(=O)(c1cccc(Br)c1)N1CCN(c2ccnc3cc(Cl)ccc23)CC1 | 10.2 |
| Cc1nn(Cc2noc(C(=O)NCc3ccc4c(c3)OCO4)n2)c(C)c1Br | 1.08 |
| O=C(CCN1CCN(C/C=C/c2ccccc2)CC1)Nc1ccccc1 | -79 |
| Cc1ccc(N2CC(C(=O)Oc3cccc(N4C(=O)CCC4=O)c3)CC2=O)cc1 (centres unmarked) | -8.29 |
| Cl.OCCNc1nc(N2CCN(Cc3ccccc3)CC2)nc2ccccc12 | -28.6 |
| CCN1CCN(c2ccc(NC(=O)c3ccc4c(c3)OCO4)cc2)CC1 | -16.7 |
| CNc1nnc(SCC(=O)N2c3ccccc3NC(=O)CC2C)s1 (centres unmarked) | 6.91 |
| CCCNC(=O)CS(=O)(=O)Cc1nc(-c2cccc(OC)c2)oc1C | -284 |
| Cc1ccc(/C=C2/C(=O)NC(=O)N(CCc3ccc(F)cc3)C2=O)o1 | 2.54 |
| Cc1cc(N2CCN(S(=O)(=O)Cc3ccccc3)CC2)n2ncnc2n1 | -11.4 |
| CCOC(=O)C1CCN(CC(O)COc2ccc(C(=O)CC)cc2)CC1.Cl (centres unmarked) | -49.5 |
| Br.CC(C)(C)C(=O)CN1C2=NCCN2c2ccccc21 | 2.72 |
| C=CCOc1ccccc1CN1CCC(CO)(CCOc2ccccc2)CC1 | -61.4 |
| CC(=O)N1CCC(C(=O)NC2CC(C)(C)Cc3c2cnn3-c2ccc(F)cc2)CC1 (centres unmarked) | -11.3 |
| COc1ccc(N2CCN(C(C)C(=O)N(C)Cc3ccccc3)CC2)cc1 (centres unmarked) | -10 |
| COc1ccc(S(=O)(=O)N2CCN(Cc3ccc(Cl)cc3)CC2)cc1 | -4.05 |
| CCOc1ccc(NC(=O)CN(c2ccc(OC)cc2)S(C)(=O)=O)cc1 | 8.87 |
| COc1ccc(C[C@H]2CN3C(=NC[C@@H]3C(C)C)N2C[C@H](C)NC(=O)c2ccc(C)c(Br)c2)cc1 | -41.9 |
| O=C(OCc1cccnc1)C1=Cc2ccccc2OC1 | -73 |
| Cc1ccc(C)n1-c1ccc(C(=O)Nc2ccccc2F)cc1 | 10.7 |
| Cc1cc(C)n(Cc2ccc(NC(=O)c3ccc(COc4ccccc4Br)cc3)cc2)n1 | -8.42 |
| CCN(CC)S(=O)(=O)c1ccc(Cl)c(C(=O)Nc2nncs2)c1 | 15.1 |

| Structure (SMILES) | hERG current change (%, negative = inhibition) at 1uM [%] |
| --- | --- |
| COc1ccc(OC(=O)NCCc2ccccc2)cc1 | 12.2 |
| OCC1(CCCc2ccccc2)CCN(C2CCSCC2)CC1 | -65.4 |
| COc1ccc(C(=O)C2CCN(C(=O)c3ccc(F)cc3)CC2)cc1 | 2.02 |
| C=CCN1C(=O)NC(=O)C(CCc2ccncc2)(CCc2ccncc2)C1=O | -12.3 |
| CC[N+](CC)(CC)CC(=O)Nc1ccc(SC(F)F)cc1.[Cl-] | 27.1 |
| Cc1nc(SC2CCOC2=O)c2c(C)c(C)sc2n1 (centres unmarked) | 4.94 |
| CCN(C(=O)CSc1nc2ccccc2c(=O)n1-c1ccc(C)cc1)C1CCS(=O)(=O)C1 (centres unmarked) | 1.16 |
| CCOc1ccc(C(=S)N2CCN(C)CC2)cc1 | -84.3 |
| Cc1ccc(NC(=O)CCC(=O)NNC(=O)COc2ccccc2)c(C)c1 | 7.32 |
| O=C(Nc1ccccc1N1CCN(C(=O)c2ccc(Cl)cc2)CC1)c1ccc(Br)cc1 | -4.26 |
| Cl.O=C(CN1C2=NCCCN2c2ccccc21)c1ccc(Cl)cc1Cl | -82.1 |
| Cc1cc(C)c2nc(N3CCC(C(=O)NCc4cccnc4)CC3)sc2c1 | -50.6 |
| CN(C)CCCN(C(=O)c1ccco1)c1nc2c(F)cccc2s1.Cl | -62.9 |
| O=C(CSc1nnnn1-c1ccccc1)NCC1(N2CCCCC2)CCCCC1 | -23.9 |
| CCOC(=O)C1CCN(C(C)C(=O)c2c(C)[nH]c3cc(C)ccc23)CC1 (centres unmarked) | -66.9 |
| CCN(C(=O)C1=COCCO1)c1nc2c(C)cccc2s1 | 0.721 |
| COc1ccc(CCNC(=O)c2ccc3c(c2)OCO3)cc1 | 11.4 |
| CN(C)C(=O)C12CCC(C)(C(=O)C1Br)C2(C)C (centres unmarked) | 14.5 |
| O=C(c1ccc(F)cc1)N1CCN(Cc2ccccc2)CC1 | 10.5 |
| C/C=C1\COC(C(=O)NCc2ccncc2)(C(F)(F)F)C=C1C=C1CCCCC1 (centres unmarked) | 12.8 |
| COc1cccc(C(=O)Nc2ccncc2)c1OC | 9.58 |
| c1ccc2c(Nc3ccc4c(c3)OCCO4)c3c(nc2c1)CCCC3 | -83.5 |

| Structure (SMILES) | hERG current change (%, negative = inhibition) at 1uM [%] |
| --- | --- |
| O=C(NCc1ccncc1)C(=O)NCC(c1ccco1)N1CCN(c2ccccc2)CC1 (centres unmarked) | 3.03 |
| Oc1ccc(/C=N/Nc2ccc(C(F)(F)F)cn2)cc1 | 7.84 |
| Oc1[nH]c2ccccc2c1N=Nc1nc2ccccc2s1 | -3.26 |
| CC1CCc2nc(NC(=O)Cc3cccs3)sc2C1 (centres unmarked) | 12.7 |
| COc1cc(OC)cc(C(=O)N2CCN(C3CCCCC3)CC2)c1.O=C(O)C(=O)O | -2.01 |
| CCCCN(CC)CCCNC(=O)c1cn(-c2ccc(OC)cc2)c(=O)c2ccccc12 | -7.85 |
| CCCOc1ccc(NC(=O)CC2C(=O)N(c3ccc(OCC)cc3)C(=S)N2C2CC2)cc1 (centres unmarked) | -3.7 |
| COc1ccc2oc3cc(C)[n+]([O-])c(-c4ccc(Br)cc4)c3c2c1 | 4.46 |
| O=C(NC1CCCCC1)N(C1=NCCCCC1)c1ccc(Br)cc1 | 13.1 |
| S=C(Nc1ccc(Cl)cc1Cl)N1CCN(c2ccccn2)CC1 | 12.7 |
| O=C(OCC(=O)C12CC3CC(CC(C3)C1)C2)c1cnccn1 | 8.15 |
| CCN1C(=C(C#N)C#N)C=Cc2cc(C)ccc21 | 14.9 |
| O=C(NCCN1CCOCC1)c1cc([N+](=O)[O-])cc([N+](=O)[O-])c1 | 12.5 |
| Cc1ccc(-n2cccn2)c(CN2CCCC(C(=O)c3ccc4c(c3)OCO4)C2)c1 (centres unmarked) | -83.5 |
| CC(C)CCn1c(SCCN2CCOCC2)nc2c1c(=O)[nH]c(=O)n2C | 1.89 |
| O=C(CN1CCN(CC(=O)Nc2ccc(Cl)cc2)CC1)Nc1ccc(F)cc1 | -86.9 |
| Br.Cc1ccc(C)c(C(=O)CN2C3=NCCCN3c3ccccc32)c1 | -43 |
| CCOC(=O)C(CC)Sc1nc2c(c(=O)[nH]c(=O)n2C)n1C/C=C(/C)Cl (centres unmarked) | -56.9 |
| Cc1ccc(NC(=S)NC(=O)c2ccc(Br)o2)c(C)c1 | 13.3 |
| O=C(NCc1ccc2c(c1)OCO2)c1ccc(S(=O)(=O)C(F)F)cc1 | -0.408 |
| COC(=O)c1cc(Br)c(=O)n(CCc2ccc(F)cc2)c1 | -3.04 |
| OCCC1CN(Cc2ccc3nsnc3c2)CCN1CCc1ccccc1 (centres unmarked) | -73.7 |

| Structure (SMILES) | hERG current change (%, negative = inhibition) at 1uM [%] |
| --- | --- |
| O=[N+]([O-])c1ccc(N2CCCC2)c2ncccc12 | 2.1 |
| COc1ccc(C2NN=C(c3ccc(C)cc3)S2)cc1OC (centres unmarked) | 16.1 |
| N#C/C(=C\c1c(Cl)cccc1Cl)c1nc2ccccc2o1 | 2.68 |
| CCn1nc(C(C)C)cc1C(=O)N1CCCC(CO)(Cc2ccc(F)cc2F)C1 (centres unmarked) | 5.81 |
| CCOc1cccc(CN2CCC(n3nccc3NC(=O)c3ccc4c(c3)OCO4)CC2)c1 | -1.26 |
| Cc1c(C(=O)N2CCC(Cc3ccccc3)CC2)sc2ncnc(N3CCC(C)CC3)c12 | 9.72 |
| N/C(=N\N=C\c1ccc(O)cc1O)N[N+](=O)[O-] | 8.72 |
| COc1cc(NC(=O)c2sc3nc(C)nc(N4CCOCC4)c3c2C)cc(OC)c1OC | 30.1 |
| Cc1cc(CN2CCC(n3nccc3NC(=O)c3ccccc3Cl)CC2)cc(C)c1O | -64.4 |
| N#Cc1ccc(CN2CCN(C(=O)CCNS(=O)(=O)c3ccc(F)c(Cl)c3)CC2)cc1 | -29.3 |
| O=C(CSCc1cccc(CSCC(=O)Nc2ccccc2)n1)Nc1ccccc1 | -59.7 |
| CN(C)c1ccc(/C=C(\NC(=O)c2ccccc2)C(=O)NCc2ccncc2)cc1 | 4.78 |
| Cn1nc(C(F)(F)F)cc1C(=O)O | 17.3 |
| CC(C)(C)OC(=O)N1CCC(C(N)=O)CC1 | 5.04 |
| COc1cc(OC)cc(C(=O)NCC2CCCN(Cc3ccc(SC)cc3)C2)c1 (centres unmarked) | -34.6 |
| O=C(Nc1ccnn1C1CCN(Cc2ccccc2F)CC1)C1CCCC1 | -6.15 |
| Cc1ccc(S(=O)(=O)N(CCC(=O)O)c2ccccc2)cc1 | 4.11 |
| COc1ccc(NC(=O)CSc2nc3c(sc4ccccc43)c(=O)n2CCCN2CCCC2)cc1 | -1.35 |
| COc1ccc(Nc2nc(N)nc(CN(C)C3CCCCC3)n2)cc1 | -17.9 |
| Cc1cc(C)nc(NC(=S)Nc2cccc(F)c2)c1 | 6.3 |
